Biological target: Hexose transporter 1 (Plasmodium falciparum) (UniProt O97467)
Assay: ST_JUDE_LEISH: Cytotoxicity at 2uM final concentration against transgenic Leishmania Mexicana promastigotes LmPfHT that are glucose transport deficient and complemented with the Plasmodium falciparum hexose transporter. Activity is measured by DNA content using SYBR green in vitro
Format: functional

SMILES | inhibition [%]
COc1ccc2c(=O)c(-c3ccc(OC(F)(F)F)cc3)c(C)[nH]c2c1 | 1.76
CC(C)(C)OC(=O)N[C@@H](CS(=O)(=O)CCNC(=N)COCc1ccccc1)C(=O)OC(C)(C)C | 6.29
O=C(O)C1CC(=O)N(c2ccc(Cl)cc2)C1 (stereo not drawn) | -0.45
O=S(=O)(Nc1cccc(CCN2CCC(N3CCCCC3)CC2)c1)c1ccc(-c2ccccc2)cc1 | 5.01
CCOc1cc(CC)ccc1C1CCN(CCN2CCC(CNC(=O)c3ccc(-c4ccc(C#N)cc4)cc3)CC2)CC1 | 13
CC(C)NCc1ccc(-c2ccc(NC(=O)c3cccc(Cl)c3)cc2)cc1 | -1.18
O=C(/C=C/c1ccc(Cl)c(Cl)c1)NCCCN1CCC(c2c[nH]c3ccccc23)CC1 | 5.12
CC(C)(C)OC(=O)C1CCCN(Cc2ccc(-c3cccc(-c4nc5ccccc5[nH]4)c3)cc2)C1 (stereo not drawn) | 3.25
O=C(/C=C/c1ccc(Cl)c(Cl)c1)NCCCCCN1CCC(NC(=S)Nc2ccc(Cl)cc2)CC1 | 8.02
CCN(CCCN1CCCCC1)c1cc(C)nc(Nc2ccc(C)c(Cl)c2)n1 | 2.33
CN1CCN(Cc2cc(NC(=O)c3ccc(-c4ccc(Cl)cc4Cl)cc3)ccc2-c2ccccc2)CC1 | 2.47
CCN(CC)CCOc1ccc(NC(=O)c2oc3ccccc3c2C=Cc2ccccc2)cc1 | -0.45
Cc1cc(O)c(CN(C)Cc2ccc3c(c2)OCCO3)cc1C(C)C | 5.38
NC1=NC(CCc2ccccc2)N(c2ccc(Cl)cc2)C(N)=N1 (stereo not drawn) | 1.15
CCc1ccc(NC(=O)c2cccc(CN3CCCN(CC4CCCCC4)CC3)c2)cc1 | 1.36
CC1(C)NC(N)=NC(=N)N1OCCc1ccc(N)cc1 | 6.43
O=C(Nc1cc(Cl)ccc1O)c1cc(-c2ccccc2O)no1 | -2.61
CCN(CCCN1CCCCC1)c1cc(C)nc(Nc2ccc(C)cc2Cl)n1 | 7.68
O=C(NCC1CCC(C(=O)NC2CCCc3ccccc32)CC1)c1ccc(O)c(-c2ccc(Cl)c(Cl)c2)c1 (stereo not drawn) | 2.81
Cc1cccc2c1NC(=O)/C2=N/NC(=S)N(C)C | 4.53

SMILES | inhibition [%]
CCCC(=O)c1cnc2c(I)cccc2c1Nc1ccccc1C | 4.24
CCN(CC)CCN(Cc1ccc(-c2ccc(C(F)(F)F)cc2)cc1)C(=O)Cn1c(CCc2cccc(F)c2F)nc(=O)c2sccc21 | 1.36
COCCN1CCC(CNCC(C)(C)c2nc(-c3ccc(Cl)c(O)c3)c(-c3ccncc3)[nH]2)CC1 | 7.6
CCCCCC(C)C(C)c1cc(O)c2c(c1)OC(C)(C)CC2(O)c1ccccn1 (stereo not drawn) | 2.79
O=C(O)C1Cc2c([nH]c3ccccc23)C(c2ccc(Cl)cc2Cl)N1 (stereo not drawn) | 2.22
CCn1c(-c2nonc2N)nc2c(-c3cc4ccccc4s3)ncc(C(=O)N3CCC(N)C3)c21 (stereo not drawn) | 98.3
CCCc1cn2c3c(cc(C(=O)N[C@@H](Cc4ccccc4)[C@H](O)CNC4CCCCC4)cc13)N(CC)S(=O)(=O)CC2 | 0.94
COc1ccc(Oc2ccccc2CNCC2CCN(CC3CCCCC3)CC2)cc1 | -1.98
CC(=O)Nc1ccc(C(=O)Nc2cccc(-c3ccc(-c4nc5cccc(C)c5[nH]4)cc3)c2)cn1 | 4.51
CCCCCCNC(=O)C1Cc2c([nH]c3ccc(F)cc23)C2(CCN(Cc3ccccc3)CC2)N1 (stereo not drawn) | 9.28
Cc1cccc2nc(-c3ccc(-c4cccc(CN5CCN(c6ccncc6)CC5)c4)cc3)[nH]c12 | 25.8
COc1ccc(CNCc2ccc(F)cc2)cc1-c1ccc(S(=O)(=O)NCCN2CCCC2)cc1 | 6.73
CCCN(Cc1nnc(-c2cccs2)o1)C(=O)CSc1nnnn1-c1ccc(C)c(C)c1 | 11.8
CC(C)N1CCC(NC(=O)N2CCCN(c3ncnc4cc(-c5ccccc5)sc34)CC2)CC1 | 2.28
COc1ccc(-n2ccnc2SCC(=O)Nc2cc(Cl)ccc2OC)c(OC)c1 | -0.3
Oc1ccc(Cl)cc1Nc1nc(C(F)(F)F)nc2ccccc12 | 1.98
CCOC(=O)c1c(C)n(-c2ccccc2)c2ccc(OC(=O)c3ccc(S(=O)(=O)N(CC)CC)cc3)cc12 | 5.12
COc1cc(C(=O)Nc2cccc(-c3nc4ccccc4[nH]3)c2)ccc1OC(C)=O | 2.19
O=C(/C=C/c1ccc(Cl)c(Cl)c1)NCCCCCN1CCC(NC(=O)c2ccc3ccccc3c2)CC1 | 0.83

Biological target: Glucose transporter (Leishmania mexicana) (UniProt O61059)
Assay: ST_JUDE_LEISH: Cytotoxicity at 2uM final concentration against transgenic Leishmania Mexicana promastigotes LmGT2 that are glucose transport deficient and complemented with the L. Mexicana glucose transporter 2. Activity is measured by DNA content using SYBR green in vitro
Format: functional

SMILES | inhibition [%]
COc1ccc2c(=O)c(-c3ccc(OC(F)(F)F)cc3)c(C)[nH]c2c1 | 1.81
CC(C)(C)OC(=O)N[C@@H](CS(=O)(=O)CCNC(=N)COCc1ccccc1)C(=O)OC(C)(C)C | 5.74
O=C(O)C1CC(=O)N(c2ccc(Cl)cc2)C1 (stereo not drawn) | -1.26
O=S(=O)(Nc1cccc(CCN2CCC(N3CCCCC3)CC2)c1)c1ccc(-c2ccccc2)cc1 | 3.57
CCOc1cc(CC)ccc1C1CCN(CCN2CCC(CNC(=O)c3ccc(-c4ccc(C#N)cc4)cc3)CC2)CC1 | 13.1
CC(C)NCc1ccc(-c2ccc(NC(=O)c3cccc(Cl)c3)cc2)cc1 | -3.53
O=C(/C=C/c1ccc(Cl)c(Cl)c1)NCCCN1CCC(c2c[nH]c3ccccc23)CC1 | 6.57
CC(C)(C)OC(=O)C1CCCN(Cc2ccc(-c3cccc(-c4nc5ccccc5[nH]4)c3)cc2)C1 (stereo not drawn) | 0.78
O=C(/C=C/c1ccc(Cl)c(Cl)c1)NCCCCCN1CCC(NC(=S)Nc2ccc(Cl)cc2)CC1 | 6.39
CCN(CCCN1CCCCC1)c1cc(C)nc(Nc2ccc(C)c(Cl)c2)n1 | 1.16
CN1CCN(Cc2cc(NC(=O)c3ccc(-c4ccc(Cl)cc4Cl)cc3)ccc2-c2ccccc2)CC1 | -0.1
CCN(CC)CCOc1ccc(NC(=O)c2oc3ccccc3c2C=Cc2ccccc2)cc1 | 0.81
Cc1cc(O)c(CN(C)Cc2ccc3c(c2)OCCO3)cc1C(C)C | 2.54
NC1=NC(CCc2ccccc2)N(c2ccc(Cl)cc2)C(N)=N1 (stereo not drawn) | 1.06
CCc1ccc(NC(=O)c2cccc(CN3CCCN(CC4CCCCC4)CC3)c2)cc1 | -2.12
CC1(C)NC(N)=NC(=N)N1OCCc1ccc(N)cc1 | 5.49
O=C(Nc1cc(Cl)ccc1O)c1cc(-c2ccccc2O)no1 | -2.64
CCN(CCCN1CCCCC1)c1cc(C)nc(Nc2ccc(C)cc2Cl)n1 | 7.34
O=C(NCC1CCC(C(=O)NC2CCCc3ccccc32)CC1)c1ccc(O)c(-c2ccc(Cl)c(Cl)c2)c1 (stereo not drawn) | 4.27
Cc1cccc2c1NC(=O)/C2=N/NC(=S)N(C)C | 2.09

SMILES | inhibition [%]
CCCC(=O)c1cnc2c(I)cccc2c1Nc1ccccc1C | 3.57
CCN(CC)CCN(Cc1ccc(-c2ccc(C(F)(F)F)cc2)cc1)C(=O)Cn1c(CCc2cccc(F)c2F)nc(=O)c2sccc21 | -0.22
COCCN1CCC(CNCC(C)(C)c2nc(-c3ccc(Cl)c(O)c3)c(-c3ccncc3)[nH]2)CC1 | 7.7
CCCCCC(C)C(C)c1cc(O)c2c(c1)OC(C)(C)CC2(O)c1ccccn1 (stereo not drawn) | 3.05
O=C(O)C1Cc2c([nH]c3ccccc23)C(c2ccc(Cl)cc2Cl)N1 (stereo not drawn) | 4.37
CCn1c(-c2nonc2N)nc2c(-c3cc4ccccc4s3)ncc(C(=O)N3CCC(N)C3)c21 (stereo not drawn) | 10.9
CCCc1cn2c3c(cc(C(=O)N[C@@H](Cc4ccccc4)[C@H](O)CNC4CCCCC4)cc13)N(CC)S(=O)(=O)CC2 | -0.79
COc1ccc(Oc2ccccc2CNCC2CCN(CC3CCCCC3)CC2)cc1 | 2.13
CC(=O)Nc1ccc(C(=O)Nc2cccc(-c3ccc(-c4nc5cccc(C)c5[nH]4)cc3)c2)cn1 | 4.91
CCCCCCNC(=O)C1Cc2c([nH]c3ccc(F)cc23)C2(CCN(Cc3ccccc3)CC2)N1 (stereo not drawn) | 7.57
Cc1cccc2nc(-c3ccc(-c4cccc(CN5CCN(c6ccncc6)CC5)c4)cc3)[nH]c12 | 8.81
COc1ccc(CNCc2ccc(F)cc2)cc1-c1ccc(S(=O)(=O)NCCN2CCCC2)cc1 | 5.24
CCCN(Cc1nnc(-c2cccs2)o1)C(=O)CSc1nnnn1-c1ccc(C)c(C)c1 | 9.19
CC(C)N1CCC(NC(=O)N2CCCN(c3ncnc4cc(-c5ccccc5)sc34)CC2)CC1 | 0.31
COc1ccc(-n2ccnc2SCC(=O)Nc2cc(Cl)ccc2OC)c(OC)c1 | 4.9
Oc1ccc(Cl)cc1Nc1nc(C(F)(F)F)nc2ccccc12 | 2.23
CCOC(=O)c1c(C)n(-c2ccccc2)c2ccc(OC(=O)c3ccc(S(=O)(=O)N(CC)CC)cc3)cc12 | 5.12
COc1cc(C(=O)Nc2cccc(-c3nc4ccccc4[nH]3)c2)ccc1OC(C)=O | 0.31
O=C(/C=C/c1ccc(Cl)c(Cl)c1)NCCCCCN1CCC(NC(=O)c2ccc3ccccc3c2)CC1 | 1.46
